Several values for one entry are separate records, joined by “and”; a condition that tells them apart may be missing. Equal values may be shown once. Activity calls are given as the source filed them. Rule for the calls: active = hit-call score of the fitted dose curve at least 0.9, where 1 is the maximum; inactive = score below 0.9.
These compounds were tested on C-C motif chemokine 2 (Homo sapiens) (UniProt P13500) (assay: BSK_KF3CT_MCP1: BioMAP Diversity Plus: KF3CT Assay for Monocyte Chemoattractant Protein 1 (MCP1/CCL2) Biomarker Activity (AID 2283073)). Settings: primary human keratinocytes with fibroblasts; actives raise or lower the signal.
Description: BSK_KF3CT is a cell-based, multiplexed-readout assay that uses keratinocytes and foreskin fibroblasts, a human skin primary cell co-culture, with measurements taken at 24 hours after chemical dosing in a 96-well plate.BSK_KF3CT_MCP1 is an assay component measured in the BSK_KF3CT assay. It measures MCP-1 antibody related to regulation of gene expression using ELISA technology.Data from the assay component BSK_KF3CT_MCP1 was analyzed into 1 assay endpoint. This assay endpoint, BSK_KF3CT_MCP1, was analyzed with bidirectional fitting relative to DMSO as the negative control and baseline of activity. Using a type of binding reporter, gain or loss-of-signal activity can be used to understand changes in the signaling as they relate to the gene CCL2. Furthermore, this assay endpoint can be referred to as a primary readout, because this assay has produced multiple assay endpoints where this one serves a signaling function. To generalize the intended target to other relatable targets, this assay endpoint is annotated to the cytokine intended target family, where the subfamily is chemotactic factor.
The levels of cell surface (or secreted, indicated by the prefix "s") biomarker endpoints were measured by ELISA. Overt cytotoxicity to cells in confluent adherent cultures (all systems other than the BT system) was assessed by measuring total protein levels using sulforhodamine B (SRB) staining in parallel cultures at the time of biomarker measurements, indicated as SRB endpoints. For proliferation assays for adherent cell types, individual cell types are cultured at sub-confluence and relative cell numbers quantified by SRB staining at time points optimized for each system (48 h: 3C and CASM3C systems; 72 h: BT and HDF3CGF systems; 96 h: SAg system). SRB was performed by staining cells with 0.1% SRB after fixation with 10% TCA and reading wells at 560 nm.Viability and proliferation of PBMC (T cells) was quantified by Alamar Blue reduction for the SAg and BT systems. For PBMC viability (referred to as PBMC Cytotoxicity within the assay endpoint names), cells were plated (75,000/well in a 96-well plate) and then chemical samples added for 1 h before addition of activators, SEB and TSST-1 (20 ng/mL final concentration each). Cells were incubated for 90 h. Then, Alamar Blue (20 uL/well) (Invitrogen, Cat DAL1100) was added for 6 h, and the plates were read with a fluorescence microplate reader at 546/580 nm (excitation/emission). For PBMC proliferation, cells were plated and activated as above but incubated for only 16 h prior to addition of Alamar Blue. Plates were read after 6 h.

| Compound | outcome | AC50 |
| --- | --- | --- |
| CC(C)(C)c1ccc(O)cc1 | inactive |  |
| O=P(Oc1ccccc1)(Oc1ccccc1)Oc1ccccc1 | inactive |  |
| O=P(OCC(Br)CBr)(OCC(Br)CBr)OCC(Br)CBr (stereo not given) | inactive |  |
| CCOP(=S)(NC(C)C)Oc1ccccc1C(=O)OC(C)C (stereo not given) | inactive |  |
| CCCCN(CCCC)N=O | inactive |  |
| CCC(C)(C)c1ccc(O)cc1 | inactive |  |
| Cc1c([N+](=O)[O-])cc2c(c1[N+](=O)[O-])C(C)(C)CC2(C)C | inactive |  |
| CCOP(=S)(OCC)SCSc1ccc(Cl)cc1 | inactive |  |
| CCOS(=O)(=O)OCC | inactive |  |
| CCOP(=S)(OCC)SCSCC | inactive |  |
| CC(O)C(F)(F)C(F)(F)F (stereo not given) | inactive |  |
| ClC(Cl)=C(c1ccc(Cl)cc1)c1ccccc1Cl |  | 7.15 µM (active) |
| OCC(F)(F)OC(F)(F)C(F)(F)OC(F)(F)C(F)(F)OC(F)(F)F |  | 49.3 µM (active) and 22.2 µM (active) |
| O=S1(=O)OCC2C(CO1)C1(Cl)C(Cl)=C(Cl)C2(Cl)C1(Cl)Cl (stereo not given) | inactive |  |
| FC(F)(F)C(F)(C(F)(F)F)C(F)(F)C(F)(F)CC1CO1 (stereo not given) | inactive |  |
| C=CC(=O)OCC(F)(F)C(F)F | inactive |  |
| COC(=O)C(F)(F)C(F)(F)OC(F)(C(F)(F)F)C(F)(F)OC(F)=C(F)F (stereo not given) | inactive |  |
| c1cc2c3c(cccc3c1)CC2 | inactive |  |
| NC(=O)C(F)(F)C(F)(F)F | inactive |  |
| CCCCCCCc1ccc(O)cc1 |  | 29.6 µM (active) |

| Compound | outcome | AC50 |
| --- | --- | --- |
| c1nc[nH]n1 | inactive |  |
| CCCCOCCOP(=O)(OCCOCCCC)OCCOCCCC | inactive |  |
| CC(Cc1ccc(OCC(=O)O)cc1)NCC(O)c1csc(C(F)(F)F)n1 (stereo not given) | inactive |  |
| O=c1ssc(Cl)c1Cl |  | 2.98 µM (active) |
| Cc1ccc(N)cc1N | inactive |  |
| OCC(F)(F)OC(F)(F)C(F)(F)OC(F)(F)CO | inactive |  |
| [N-]=[N+]=[N-] | inactive |  |
| O=C(O)C(F)(OC(F)(F)C(F)(F)C(F)(F)F)C(F)(F)F (stereo not given) | inactive |  |
| CN(C)C(=O)Cl | inactive |  |
| O=C(O)C(F)(F)OC(F)(F)C(F)(F)OC(F)(F)F | inactive |  |
| CCCN(CCC)c1c([N+](=O)[O-])cc(C(C)C)cc1[N+](=O)[O-] | inactive |  |
| O=C(O)C(F)(F)C(F)(F)C(=O)O | inactive |  |
| Cc1ccc([N+](=O)[O-])cc1C | inactive |  |
| COP(=O)(CCC(=O)NCO)OC | inactive |  |
| CCCCN(CCCC)SN(C)C(=O)Oc1cccc2c1OC(C)(C)C2 | inactive |  |
| COP(N)(=S)OC | inactive |  |
| ClC(Cl)c1ccccc1 | inactive |  |
| OCC1CO1 (stereo not given) | inactive |  |
| CC(C)Nc1ccc(Nc2ccccc2)cc1 |  | 33.3 µM (active) |
| COCCOCCO |  | 0.254 µM (active) |
